Experiment [1] is described as follows: qHTS assay for small molecule agonists of the p53 signaling pathway (AID 651631; calls by dose curve; further: nearly all actives have a fitted effect of over 15% in size). A digest of the protocol: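 Readout was fluorescence from the LiveBLAzer FRET substrate, applied for 2 h at room temperature after 16 h compound exposure at 37 °C. Cells were the p53RE-bla HCT-116 line, with beta-lactamase driven by p53 response elements.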
A short description of experiment [2]: qHTS assay for small molecules that induce genotoxicity in human embryonic kidney cells expressing luciferase-tagged ATAD5 (AID 651632). Further: nearly all actives have a fitted effect of over 15% in size. In short, it runs like this: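 HEK293T cells carrying a luciferase reporter tagged to ATAD5 were exposed to compound or DMSO vehicle for 16 hr at 37C, 5% CO2. Amplite was added, and after 30 min at room temperature luciferase activity was read as a marker of ATAD5 induction.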

Experiment [3] is described as follows: qHTS assay for small molecule agonists of the p53 signaling pathway - cell viability (AID 651633; calls by dose curve; further: series mostly up to about 83 µM; nearly all actives have a fitted effect of over 30% in size). A digest of the protocol: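 p53RE-bla cells, seeded at 4,000 per well and rested 5 h at 37 C/5% CO2, received compounds in DMSO for 16 h at 37 C. CellTiter-Glo was then added, and luminescence was read after 30 min at room temperature to gauge cytotoxicity.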

Experiment [4] can be described thus: qHTS assay for small molecules that induce genotoxicity in human embryonic kidney cells expressing luciferase-tagged ATAD5 - cell viability (AID 651634; calls by dose curve; further: nearly all actives have a fitted effect of over 25% in size). In short, it runs like this: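 HEK293T cells expressing luciferase-tagged ATAD5 were exposed to compound or DMSO for 15.5 hr at 37C, 5% CO2. Viability was then read as live-cell protease activity by CellTiter-Fluor fluorescence after 30 min at 37C.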

A short description of experiment [5]: qHTS assay for small molecule disruptors of the mitochondrial membrane potential - cell viability (AID 720634; calls by dose curve;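 further: human HepG2 liver cancer cells; series mostly up to about 83 µM; nearly all actives have a fitted effect of over 20% in size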). A digest of the protocol: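 HepG2 cells seeded overnight at 37 C, then exposed to compound or DMSO for 1 hr at 37 C, 5% CO2. m-MPI dye added, then CellTiter-Glo for 30 min at room temperature; viability read as ATP luminescence.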
Experiment [6] in a line: qHTS assay for small molecule disruptors of the mitochondrial membrane potential (AID 720635). Further: potency means the concentration at half of the fitted maximal effect. In short, it runs like this: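 HepG2 cells (2,000/well) attached overnight at 37C, then took compound for 1 hr at 37C, 5% CO2. Mito-MPS dye was added for 30 min; fluorescence was read at 490/535 nm (monomers) and 540/590 nm (aggregates).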
Experiment [7] in a line: qHTS assay to test for compound auto fluorescence at 590 nm (red) in HepG2 cells (AID 720674). A digest of the protocol:
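Rose Bengal sodium served as the red fluorophore standard. HepG2 monolayers (overnight attachment, MEM with 10% FBS) were exposed to test compounds for 1 hr at 37 C and read at Ex 540/Em 590 nm.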

The nature of experiment [8]: qHTS assay to test for compound auto fluorescence at 535 nm (green) in HepG2 cells (AID 720675).
Experiment [9] is described as follows: qHTS assay to test for compound auto fluorescence at 460 nm (blue) in HEK293 cells (AID 720678). In short, it runs like this: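 Blue-channel (Ex/Em 405/460 nm) intensity measured in HEK293 cultures after overnight compound exposure at 37C; signal expressed relative to triamterene. Cells plated 2,000 per well in 10% dialyzed FBS medium and allowed 4-5 hr to attach.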

The nature of experiment [10]: qHTS assay to test for compound auto fluorescence at 590 nm (red) in HEK293 cells (AID 720679). In short, it runs like this: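 Red-channel autofluorescence (Ex/Em 540/590 nm; Rose Bengal sodium reference) was measured after overnight 37C, 5% CO2 exposure of attached HEK293 cells, 2,000 per well in medium with 10% dialyzed FBS.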
Experiment [11] is described as follows: qHTS assay to test for compound auto fluorescence at 535 nm (green) in HEK293 cells (AID 720680).
Experiment [12] is described as follows: qHTS assay to test for compound auto fluorescence at 460 nm (blue) in HEK293 cell free culture (AID 720681). In short, it runs like this:
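Test compounds were pinned into cell-free culture medium (DMEM with 10% FBS) and fluorescence was read directly at Ex/Em 405/460 nm. Signals were expressed as fluorescence equivalents of triamterene, with DMSO vehicle as control.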

Experiment [13] can be described thus: qHTS assay to test for compound auto fluorescence at 535 nm (green) in HEK293 cell free culture (AID 720682). A digest of the protocol: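 Compounds were pin-transferred into cell-free DMEM with 10% FBS, and green fluorescence was read at excitation 485 nm and emission 535 nm. Intensities were expressed as fluorescein-equivalent values.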
Experiment [14] can be described thus: qHTS assay to test for compound auto fluorescence at 590 nm (red) in HEK293 cell free culture (AID 720683). In short, it runs like this: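 Tox21 10K library compounds were pinned into cell-free DMEM with 10% FBS and fluorescence was read at excitation 540 nm. Activity is expressed as Rose Bengal sodium equivalency.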
Experiment [15] can be described thus: qHTS assay to test for compound auto fluorescence at 590 nm (red) in HepG2 cell free culture (AID 720684). In short, it runs like this:
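Measured in medium alone (MEM containing 10% FBS) following pintool addition of compound; emission at 590 nm with 540 nm excitation, referenced to Rose Bengal sodium.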

The nature of experiment [16]: qHTS assay to test for compound auto fluorescence at 460 nm (blue) in HepG2 cell free culture (AID 720685). A digest of the protocol: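 Compound (23 nL) or DMSO pinned into cell-free MEM with 10% FBS; blue fluorescence read at 405/460 nm excitation/emission, expressed as auto-fluorescence equivalency to triamterene.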
Experiment [17] can be described thus: qHTS assay to test for compound auto fluorescence at 535 nm (green) in HepG2 cell free culture (AID 720686).
The nature of experiment [18]: qHTS assay to test for compound auto fluorescence at 460 nm (blue) in HepG2 cells (AID 720687). In short, it runs like this:
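Cells (2,000/well in MEM with 10% FBS) attached overnight at 37 C, then were exposed to compound or DMSO for 1 hr at 37 C, 5% CO2. Fluorescence read at Ex/Em 405/460 nm, expressed as triamterene-equivalent signal.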

Experiment [19] concerns the target Glucocorticoid receptor (Homo sapiens) (UniProt P04150). Briefly: qHTS assay to identify small molecule agonists of the glucocorticoid receptor (GR) signaling pathway (AID 720691; active means well fitted activation curve with a large enough effect in the signal ratio in the repeat runs, not every such curve was filed as active; the % refers to the signal ratio). A digest of the protocol:
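GR-bla HeLa cells (beta-lactamase reporter under glucocorticoid response element) were plated 4 h at 37 C/5% CO2, given compounds in DMSO, and incubated 18 h at 37 C. LiveBLAzer B/G FRET substrate was added for 2 h at room temperature, then fluorescence intensity read.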

Experiment [20] shares this target. Briefly: qHTS assay to identify small molecule antagonists of the glucocorticoid receptor (GR) signaling pathway (AID 720692; active means well fitted inhibition curve with a large enough effect in the signal ratio in the repeat runs, not every such curve was filed as active; the % refers to the signal ratio). A digest of the protocol:
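GR-bla HeLa cells (beta-lactamase reporter under glucocorticoid response element) were pre-plated 4 h at 37 C, treated with compounds plus 5 nM dexamethasone (final) for 18 h, then read by LiveBLAzer B/G FRET fluorescence after 2 h.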

Records with an inconclusive call do not appear. The source made the active and inactive calls. Unless noted, the call rests on the fitted dose curve; in most records, active means well fitted curve in the direction sought with a large enough effect in the repeat runs; inconclusive means weak or mixed curves; inactive means no such curve, though single readings can be large; an effect the other way counts as inactive or inconclusive.

Chain of Glucocorticoid receptor (Homo sapiens) (P04150 whole entry, looked up): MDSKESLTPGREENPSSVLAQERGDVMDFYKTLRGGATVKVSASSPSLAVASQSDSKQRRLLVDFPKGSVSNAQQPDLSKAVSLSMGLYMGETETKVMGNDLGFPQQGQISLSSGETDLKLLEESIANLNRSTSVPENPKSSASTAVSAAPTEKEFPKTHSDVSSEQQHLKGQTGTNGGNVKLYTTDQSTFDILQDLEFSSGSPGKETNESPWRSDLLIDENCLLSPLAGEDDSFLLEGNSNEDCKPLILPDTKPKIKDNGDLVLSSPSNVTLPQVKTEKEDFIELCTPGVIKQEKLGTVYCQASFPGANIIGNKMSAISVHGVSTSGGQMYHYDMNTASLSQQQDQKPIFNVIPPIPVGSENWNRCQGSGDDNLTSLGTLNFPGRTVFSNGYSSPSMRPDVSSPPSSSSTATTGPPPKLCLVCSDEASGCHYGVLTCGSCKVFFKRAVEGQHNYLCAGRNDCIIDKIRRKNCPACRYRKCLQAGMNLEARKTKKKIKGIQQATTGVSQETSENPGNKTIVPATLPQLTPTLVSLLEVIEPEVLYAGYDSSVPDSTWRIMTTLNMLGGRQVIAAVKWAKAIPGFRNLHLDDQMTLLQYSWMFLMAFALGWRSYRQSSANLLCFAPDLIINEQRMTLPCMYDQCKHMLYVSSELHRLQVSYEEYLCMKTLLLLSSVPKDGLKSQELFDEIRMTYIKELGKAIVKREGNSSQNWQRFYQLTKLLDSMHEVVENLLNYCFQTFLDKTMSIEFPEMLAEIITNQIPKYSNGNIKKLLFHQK

On to `CC(C)=CCOc1c2occc2cc2ccc(=O)oc12`, for which the Potency result in experiment [1], in [2], in experiment [3], in experiment [4], in experiment [5] and in experiment [6] was “inactive” each time. The result in experiment [7], in [8], in experiment [9], in [10], in experiment [11] and in experiment [12] was inactive. Further, the outcome in experiment [13], in [14], in experiment [15], in experiment [16], in [17] and in experiment [18] was inactive.
For the molecule `Cn1cc[n+](C)c1` (tested in a mixture with another compound), the Potency result in experiment [1], in [2], in experiment [3], in [4], in experiment [5] and in [6] was “inactive” each time. For the same molecule, the outcome in experiment [7], in experiment [8], in experiment [9], in experiment [10], in [11] and in [12] was inactive. For the same molecule, the molecule was called inactive in experiment [13], in experiment [14], in experiment [15], in experiment [16], in experiment [17] and in experiment [18].
In the case of `CCCN(CC1CC1)c1c([N+](=O)[O-])cc(C(F)(F)F)cc1[N+](=O)[O-]`, the Potency result in [1], in [2], in experiment [3], in experiment [4], in experiment [5] and in [20] was “inactive” throughout. Further, the Potency in experiment [6] is 30.6 µM (active). Besides, the call in experiment [7], in [8], in [9], in [10], in [11] and in experiment [12] was inactive. In addition, the outcome in [13], in [14], in experiment [15], in experiment [16], in [17] and in experiment [18] was inactive. For the same molecule, the molecule was called inactive in experiment [19].
For the molecule `C=CCOC(C)=O`, the Potency result in [1], in experiment [2], in experiment [3], in [4] and in [5] was “inactive” throughout. In addition, the outcome in [7], in [8], in experiment [9], in [10], in [11] and in experiment [12] was inactive. Further, the molecule was classed as inactive in [13], in [14], in experiment [15], in experiment [16], in experiment [17] and in experiment [18].
`CCCCN=C=O`: the Potency result in experiment [1], in experiment [2], in experiment [3], in experiment [4] and in experiment [5] was “inactive” in each case. Besides, the call in [7], in experiment [8], in experiment [9], in experiment [10], in experiment [11] and in experiment [12] was inactive. The molecule was classed as inactive in experiment [13], in experiment [14], in experiment [15], in experiment [16], in experiment [17] and in [18].
As for `C#CCOC(C(=O)OCCN(C)C)(c1ccccc1)c1ccccc1`, the Potency entry in [1], in [2], in experiment [3], in experiment [4] and in [5] was “inactive” each time. Besides, the result in [7], in experiment [8], in experiment [9], in experiment [10], in experiment [11] and in [12] was inactive. Besides, the outcome in [13], in experiment [14], in experiment [15], in experiment [16], in [17] and in [18] was inactive.
Consider `CC[C@H]1C[C@H]2[C@@H]3CCC4=CC(=O)CC[C@@H]4[C@H]3CC[C@]2(C)[C@H]1O`, for which the Potency entry in experiment [1], in experiment [2], in experiment [3], in experiment [4] and in [5] was “inactive” throughout. Moreover, the result in experiment [7], in experiment [8], in experiment [9], in experiment [10], in [11] and in experiment [12] was inactive. The molecule was called inactive in experiment [13], in experiment [14], in experiment [15], in experiment [16], in experiment [17] and in [18].
Take `N#Cc1ccc(Cl)cc1`: the Potency result in experiment [1], in [2], in [3], in [4], in experiment [5] and in experiment [20] was “inactive” in each case. For the same molecule, the molecule was classed as inactive in [7], in experiment [8], in experiment [9], in experiment [10], in experiment [11] and in [12]. For the same molecule, the call in [13], in experiment [14], in experiment [15], in [16], in experiment [17] and in experiment [18] was inactive. Besides, the call in experiment [19] was inactive.

The values are drawn from PubChem BioAssay (Tox21).
